S16 viability – toxic to S16 Pmp22-F2sN Schwann cells; Potency, µM (doses to about 57.5 µM), inactives show at the top dose activity change, negative = cytotoxicity, hits mostly cytotoxic; AID 1508642; S16 Pmp22-F2sN Schwann cells viability, CellTiter-Glo, 24 h; hit rate 0.48% among 43,000; also: nearly all actives have a fitted effect of over 65% in size
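Seed 500-1,000 S16 Pmp22-F2sN cells per well in phenol-red-free DMEM with 10% heat-inactivated FBS; pin-add 23 nL compound; incubate 24 h at 37C; add CellTiter-Glo, wait 15 min protected from light; read luminescence.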
p53null 39C kill – p53 null cell cytotoxicity, nonpermissive temperature. H1299 p53-null (neo) cells, 39C, ATPlite viability, 24 h. Potency, µM (titrated, usually from 46.1 µM), without a hit: at the top dose activity, negative = cell killing, actives largely listed as cytotoxic. hit rate 0.97% among 55,000;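 also: 0% = DMSO only and -100% = full killing by 100 µM tamoxifen; nearly all actives have a fitted effect of over 50% in size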
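ATP-luminescence viability readout (ATPlite, 20 min RT) after 24 hr compound treatment at 39C of H1299-neo or H1299-p53A138V cells; titration up to 46 uM; normalized to DMSO and 100 uM tamoxifen; Hill-fit AC50.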
PMP22 txn – PMP22 gene transcription modulation; hit rate 2% among 43,000; S16 Pmp22-F2sN Schwann cells (luciferase reporters placed in the Pmp22 gene), FLuc/NLuc coincidence luminescence, 24 h; Potency, µM (top dose mostly 57.5 µM), without a hit: top-dose activity change, negative = inhibition, hits mostly inhibitors; active = clear falling dose curves in both reporters; inconclusive = both reporters move, but less clearly or upward; inactive = either reporter flat; the % is the NLuc reporter signal
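qHTS, 1536-well. Cells seeded, compounds added by pin tool, 24 h 37C. Nano-Glo reagent 1 (lysis/FLuc), 10 min RT, read; Stop&Glo, 10 min RT, read NLuc.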
p53null 32C kill – p53 null cell cytotoxicity, permissive temperature | hit rate 0.62% among 55,000 | H1299-neo p53 null cells, ATP luminescence, 24 h, 32C | Potency, µM (doses to about 46.1 µM), inactives show at the highest dose activity change, negative = cytotoxicity, most hits filed as cytotoxic;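 also: 0% = DMSO only and -100% = full killing by 100 µM tamoxifen; nearly all actives have a fitted effect of over 55% in size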
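Luminescent ATP readout gave cell viability of p53-null H1299-neo cells after a 24 h compound exposure at the permissive 32C. Titrations ran up to 46 uM, and AC50s were fitted with the standard Hill equation.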
mTORC1 inh – reduces mTORC1 signaling in Tsc2 and p53 null MEF cells; Tsc2-/- p53-/- MEF, phospho-rpS6 immunofluorescence/PI, 24 h; Potency, µM (doses to about 38.3 µM), for the others: at the top dose activity change, negative = inhibition, usual class: inhibitors; AID 493208; hit rate 0.78% among 44,000;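 also: plate controls were DMSO for no effect and rapamycin for full effect; nearly all actives have a fitted effect of over 50% in size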
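Compounds act on Tsc2-/-, p53-/- fibroblasts carrying an empty vector for 24 h before fixation and dual staining for phospho-S6 and DNA (propidium iodide). Values are percentages of cells above a rapamycin-defined pS6/PI threshold.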
* hit, by the source's call; ? = inconclusive; . = not tested or not shown; [ ] = dose if it differs, or a comment. The list is not random: actives were taken first. Their share in the collection is about 3.2%. Unless noted, calls follow the shape of the dose curve; as a rule, active = well fitted curve in the direction sought with a large enough effect; inconclusive = small, poorly fitted or top-dose-only effect, or another doubt; inactive = no such curve, though single readings can be large; an effect the other way counts as inactive or inconclusive. Unless noted, % is scaled to controls: 0 for no effect and ±100 for the full control effect; potency is read from the fitted curve at half-maximal effect.

SMILES	S16 viability	p53null 39C kill	PMP22 txn	p53null 32C kill	mTORC1 inh
CCOC(=O)c1cccc(NC(=O)Cn2ncc3c4ccccc4n(Cc4ccccc4)c3c2=O)c1	17%	?	?	-5%	1%
CC(C)Cn1c(-c2cccc(Br)c2)nc2ccccc21	-16%	-3%	?	16%	0%
COc1ccc(-c2cc(C(F)(F)F)nc(S(=O)(=O)CCCC(=O)Nc3ccccc3C(F)(F)F)n2)cc1OC	?	?	?	-15%	18µM*
COc1ccc(OC)c(CCNC(=O)c2c(C)oc3ncn(CC(C)C)c(=O)c23)c1	13%	-35%	?	8%	4%
COc1ccccc1C1C=C(c2ccc(Cl)cc2)Nc2nc(-c3ccc(Cl)cc3)nn21 (configuration not stated)	-16%	34%	?	20%	12µM*
Cc1ccc(NC(=O)CSc2c3c(nc4ccccc24)CCCC3)cc1F	-18%	22µM*	?	73%	-13%
CCN(CCO)C(=O)CC(c1ccccc1)c1cc(Br)ccc1O (configuration not stated)	.	-11%	.	-4%	.
CC(=O)c1cccc(NS(=O)(=O)c2cc(-c3cnc(C4CC4)o3)ccc2C)c1	?	-7%	17µM*	-4%	-11%
COc1ccc(-c2noc(-c3cccnc3N3CCN(c4ccc(OC)cc4)CC3)n2)cc1	14%	7%	-14%	-8%	0%
CCN(C(=O)Cn1ncc2c(=O)oc3ccccc3c21)c1ccccc1F	1%	8%	0%	7%	-10%
Cc1cc(C)c(OCC(=O)N(Cc2ccco2)Cc2ccco2)c(C)c1	-16%	-10%	?	13%	0%
CCOc1ccc2nc(N3CCN(C(=O)c4ccc(S(=O)(=O)CC)cc4)CC3)sc2c1	-28%	19%	-26%	-13%	-5%
Cc1ccc(C(=O)CC2(O)C(=O)N(Cc3ccccc3F)c3ccccc32)cc1 (configuration not stated)	?	-9%	?	16%	?
CCCOc1ccc(C(=O)Nc2ccc(NC(=O)c3ccccc3)c(Br)c2)cc1	?	-10%	?	-13%	18µM*
CC(C)Cn1nc(NC(=O)c2cccc(Cl)c2)c2cc3ccccc3nc21	?	-15%	-11%	-17%	2%
COc1ccc(-n2c(SCCC(C)C)nc3sc4c(c3c2=O)CC(C(C)C)OC4)cc1 (configuration not stated)	10%	-3%	-18%	2%	?
COc1ccc(-c2nc(CN3CCC(C(=O)NCCCN4CCN(c5ccccc5F)CC4)CC3)c(C)o2)cc1OC	?	-30%	?	-18%	15µM*
CCC1CCc2nc3sc(C(=O)Nc4ccc(C)cc4)c(N)c3cc2C1 (configuration not stated)	3%	13%	-16%	-2%	18µM*
O=C(CC(c1ccccc1)c1cc(Br)ccc1O)NCC1(c2ccccc2)CCCC1 (configuration not stated)	.	16µM*	.	?	-13%
N#C/C(=C\c1ccc(-c2ccc(F)cc2F)o1)c1nc2ccccc2[nH]1	2%	?	?	?	13µM*
CC1CCCN(C(=O)c2cc3ccc4cccnc4c3[nH]2)C1 (configuration not stated)	-12%	2µM*	-15%	1µM*	-8%
CCOc1cc(CNCCSc2nnnn2C)cc(Cl)c1OCc1ccc(Cl)cc1	-12%	11µM*	?	?	16µM*
Fc1ccc(N2CCN(c3ncnc4c3nc3n4CCCC3)CC2)cc1	?	-20%	4.5µM*	?	-1%
O=C1CC(c2nnc(Cc3ccc(F)cc3Cl)o2)CN1c1ccccc1 (configuration not stated)	-5%	-18%	7%	-4%	-10%
CCc1cccc(C)c1NC(=O)C(CC)n1nc(C)c2c(C)n(-c3ccccc3)nc2c1=O (configuration not stated)	-2%	1%	?	1%	-9%
SMILES	S16 viability	p53null 39C kill	PMP22 txn	p53null 32C kill	mTORC1 inh
Cc1cccc(N2C(=O)CCSC23C(=O)N(Cc2ccc(F)cc2)c2ccccc23)c1 (configuration not stated)	-1%	?	?	15%	-29%
Cc1ccc2nc(-c3ccc(O)cc3)c(Nc3ccc(Cl)cc3)n2c1	-1%	?	-35%	28%	-2%
CCC(C)NC(=O)Cn1c(=O)n(CCCCCC(=O)NCc2ccccc2Cl)c(=O)c2sccc21 (configuration not stated)	11%	-6%	2%	-2%	12%
CCOc1ccc(NC(=O)c2nc(S(=O)(=O)Cc3ccccc3F)ncc2Cl)cc1	5µM*	?	1.3µM*	-19%	3.7µM*
O=C(Nc1ccc2nc(SCC(=O)N3CCOCC3)sc2c1)c1cccc(Cl)c1	3%	?	-8%	32µM*	-12%
Cc1cccc(Cn2c(Cc3ccccc3)nc3ccccc32)c1	13%	20µM*	-3%	51%	2%
CCCN(CCC)C(=O)CSc1c2c(nc3ccc(Cl)cc13)CCCC2	27%	?	?	-26%	-12%
COC(=O)c1c(-c2ccc(Cl)cc2)noc1N1CCN(c2ccc(OC)cc2)CC1	?	?	6µM*	-7%	2%
c1ccc2cc(OCc3nc4ccccc4[nH]3)ccc2c1	.	11µM*	.	11µM*	.
O=C(Nc1ccccc1F)c1ccc(Cn2nc(N3CCN(c4ccccc4)CC3)ccc2=O)o1	-3%	-5%	?	-3%	-3%
CCN(CCCNC(=O)c1cc2c(=O)[nH]c3ccc(C)cc3c2s1)Cc1ccccc1	?	?	?	?	18µM*
CC(C)CCNC(=O)c1ccc2c(c1)nc1n2CCCCC1	1%	6.3µM*	-15%	7.9µM*	0%
COc1ccccc1Cc1nc2ccccc2nc1SCC(=O)Nc1c(C)cccc1C	18%	-3%	2%	-5%	9%
CCOc1cc(C2CC(=O)Nc3cc4c(cc32)OCCO4)ccc1O (configuration not stated)	?	-8%	-30%	8%	-1%
Cc1oc(-c2cccc(Cl)c2)nc1CN1CCC(C(=O)NCCCN2CCN(c3ccccc3F)CC2)CC1	?	4%	7.9µM*	-2%	-17%
CCc1ccc(NC(=O)C2CCN(c3nn4cc(-c5ccc(OC)cc5)nc4s3)CC2)cc1	-7%	-7%	-30%	0%	-5%
CC(C)NC(=O)CCSc1nc(-c2ccc3c(c2)OCO3)cc(C(F)(F)F)n1	7%	7%	?	-2%	-7%
Cc1ccc(Cl)cc1NC(=O)c1cc(-c2ccc3c(c2)OCCO3)on1	0%	?	-14%	?	-18%
Cc1c(Cl)cccc1Nc1sc(C(=O)c2ccccc2)c(N)c1S(=O)(=O)c1ccccc1	-5%	0%	-19%	10%	0%
CCOc1ccc(-c2cn3c(n2)sc2cc(C(=O)NCCCN4CCCCC4)ccc23)cc1	7.1µM*	-1%	14µM*	-6%	2%
Cc1cc(C)cc(-n2c(SCC(=O)N3CCCCCC3)nc3c([nH]c4ccccc43)c2=O)c1	7%	18%	?	-3%	0%

High-throughput results from PubChem BioAssay.
